In the supplement of paper PMC11732987, “Enantioselective OTUD7B fragment discovery through chemoproteomics screening and high-throughput optimisation” (Communications Chemistry, 2025):

What was measured:
Experiment in all cases: log2 ratio of Biotin-Ahx-Ub-VS probe labelling (fragment/DMSO); higher = less target engagement (more negative = stronger competition), active = hit call of the paper (q ≤ 0.05, log2 ratio ≤ -1)
Details in all cases: compound concentration: 200 uM; treatment time: 3 h
[1] = target: T1, USP42 (UniProt Q9H9J4)
T1 sequence (whole entry): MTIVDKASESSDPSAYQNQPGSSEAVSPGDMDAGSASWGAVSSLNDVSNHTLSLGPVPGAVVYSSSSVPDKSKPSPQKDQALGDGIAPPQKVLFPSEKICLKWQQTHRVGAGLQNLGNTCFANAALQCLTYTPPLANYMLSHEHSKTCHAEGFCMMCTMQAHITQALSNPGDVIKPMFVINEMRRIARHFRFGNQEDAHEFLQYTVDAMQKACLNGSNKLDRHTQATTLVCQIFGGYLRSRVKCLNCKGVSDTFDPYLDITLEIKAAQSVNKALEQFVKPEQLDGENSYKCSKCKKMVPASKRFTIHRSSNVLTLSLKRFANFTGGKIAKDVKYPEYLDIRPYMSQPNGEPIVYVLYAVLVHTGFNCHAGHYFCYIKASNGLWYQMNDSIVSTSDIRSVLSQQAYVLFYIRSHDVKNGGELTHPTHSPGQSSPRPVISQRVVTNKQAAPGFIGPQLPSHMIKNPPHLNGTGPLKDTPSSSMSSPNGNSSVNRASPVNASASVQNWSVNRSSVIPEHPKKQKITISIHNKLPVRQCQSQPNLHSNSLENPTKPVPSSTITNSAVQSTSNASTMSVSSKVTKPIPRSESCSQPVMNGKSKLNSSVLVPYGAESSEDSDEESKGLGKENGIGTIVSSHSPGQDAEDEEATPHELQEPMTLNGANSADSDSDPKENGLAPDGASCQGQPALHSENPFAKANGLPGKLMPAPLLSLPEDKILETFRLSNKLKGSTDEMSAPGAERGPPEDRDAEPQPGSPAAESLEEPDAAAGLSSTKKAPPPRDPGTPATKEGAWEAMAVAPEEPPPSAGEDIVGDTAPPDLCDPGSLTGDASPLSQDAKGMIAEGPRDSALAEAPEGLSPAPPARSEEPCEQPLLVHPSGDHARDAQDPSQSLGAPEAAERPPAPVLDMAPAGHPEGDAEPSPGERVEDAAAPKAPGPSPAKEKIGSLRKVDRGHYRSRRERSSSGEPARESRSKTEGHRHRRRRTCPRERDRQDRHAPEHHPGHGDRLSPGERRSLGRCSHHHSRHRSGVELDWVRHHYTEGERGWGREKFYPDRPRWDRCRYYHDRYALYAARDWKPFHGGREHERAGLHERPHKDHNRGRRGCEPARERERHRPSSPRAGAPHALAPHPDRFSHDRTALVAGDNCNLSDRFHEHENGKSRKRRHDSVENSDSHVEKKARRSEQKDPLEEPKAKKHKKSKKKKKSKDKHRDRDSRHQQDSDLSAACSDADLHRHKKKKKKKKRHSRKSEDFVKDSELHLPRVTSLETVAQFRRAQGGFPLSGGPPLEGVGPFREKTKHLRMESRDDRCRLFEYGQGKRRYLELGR
How it was run: (§1)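 Each value is an average log2 ratio of fragment to vehicle, tested by unpaired t-test. The underlying Spectronaut label-free quantities were global-median-normalised, and only proteins with ≥2 unique peptides were included. Triplicate HEK293T lysate samples (495 µg) were exposed to fragment at 200 µM or vehicle for 3 h, then to Biotin-Ahx-Ub-VS at 0.5 µM final for 1 h, before NeutrAvidin enrichment of labelled DUBs, LysC and trypsin digestion, and diaPASEF LC-MS/MS.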

[2] = target: USP46 (UniProt P62068)
How it was run: as §1

[3] = target: T2, USP47 (UniProt Q96K76)
T2 sequence (whole entry): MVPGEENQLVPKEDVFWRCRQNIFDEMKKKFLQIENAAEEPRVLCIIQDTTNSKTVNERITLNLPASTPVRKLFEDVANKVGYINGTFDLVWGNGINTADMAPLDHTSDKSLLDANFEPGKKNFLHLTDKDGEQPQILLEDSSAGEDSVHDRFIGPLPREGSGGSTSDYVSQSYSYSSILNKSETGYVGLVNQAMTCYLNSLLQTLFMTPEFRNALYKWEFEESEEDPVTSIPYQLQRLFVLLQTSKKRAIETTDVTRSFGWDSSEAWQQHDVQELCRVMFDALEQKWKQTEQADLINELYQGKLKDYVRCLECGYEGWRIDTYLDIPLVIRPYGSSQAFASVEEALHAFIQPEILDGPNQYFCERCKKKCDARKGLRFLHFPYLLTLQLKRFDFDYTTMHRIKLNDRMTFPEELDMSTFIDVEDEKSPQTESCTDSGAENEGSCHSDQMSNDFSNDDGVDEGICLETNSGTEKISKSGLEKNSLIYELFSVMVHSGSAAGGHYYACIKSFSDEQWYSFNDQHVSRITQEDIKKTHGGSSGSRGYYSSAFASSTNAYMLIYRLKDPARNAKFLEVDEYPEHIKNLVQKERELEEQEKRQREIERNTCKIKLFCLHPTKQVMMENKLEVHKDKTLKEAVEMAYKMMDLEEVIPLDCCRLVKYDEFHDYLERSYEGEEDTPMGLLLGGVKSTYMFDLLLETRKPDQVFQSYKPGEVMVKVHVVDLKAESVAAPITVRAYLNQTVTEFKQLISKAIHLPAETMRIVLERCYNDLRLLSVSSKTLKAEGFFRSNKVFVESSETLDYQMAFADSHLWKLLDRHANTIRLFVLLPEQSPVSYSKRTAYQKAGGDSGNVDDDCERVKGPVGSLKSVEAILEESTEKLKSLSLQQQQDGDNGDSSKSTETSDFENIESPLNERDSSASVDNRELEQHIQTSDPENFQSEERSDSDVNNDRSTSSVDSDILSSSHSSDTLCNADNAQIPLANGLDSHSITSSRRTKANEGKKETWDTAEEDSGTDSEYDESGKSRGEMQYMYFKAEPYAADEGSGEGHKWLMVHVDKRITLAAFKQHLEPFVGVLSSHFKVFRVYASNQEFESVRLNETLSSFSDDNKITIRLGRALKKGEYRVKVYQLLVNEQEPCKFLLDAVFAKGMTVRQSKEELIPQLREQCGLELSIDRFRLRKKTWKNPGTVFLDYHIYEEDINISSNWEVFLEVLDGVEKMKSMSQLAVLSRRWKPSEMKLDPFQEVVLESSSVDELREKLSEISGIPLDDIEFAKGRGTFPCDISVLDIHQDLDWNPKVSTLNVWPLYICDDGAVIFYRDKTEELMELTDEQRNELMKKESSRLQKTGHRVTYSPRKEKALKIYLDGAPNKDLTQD
How it was run: as §1

[4] = target: T3, USP48 (UniProt Q86UV5)
T3 sequence (whole entry): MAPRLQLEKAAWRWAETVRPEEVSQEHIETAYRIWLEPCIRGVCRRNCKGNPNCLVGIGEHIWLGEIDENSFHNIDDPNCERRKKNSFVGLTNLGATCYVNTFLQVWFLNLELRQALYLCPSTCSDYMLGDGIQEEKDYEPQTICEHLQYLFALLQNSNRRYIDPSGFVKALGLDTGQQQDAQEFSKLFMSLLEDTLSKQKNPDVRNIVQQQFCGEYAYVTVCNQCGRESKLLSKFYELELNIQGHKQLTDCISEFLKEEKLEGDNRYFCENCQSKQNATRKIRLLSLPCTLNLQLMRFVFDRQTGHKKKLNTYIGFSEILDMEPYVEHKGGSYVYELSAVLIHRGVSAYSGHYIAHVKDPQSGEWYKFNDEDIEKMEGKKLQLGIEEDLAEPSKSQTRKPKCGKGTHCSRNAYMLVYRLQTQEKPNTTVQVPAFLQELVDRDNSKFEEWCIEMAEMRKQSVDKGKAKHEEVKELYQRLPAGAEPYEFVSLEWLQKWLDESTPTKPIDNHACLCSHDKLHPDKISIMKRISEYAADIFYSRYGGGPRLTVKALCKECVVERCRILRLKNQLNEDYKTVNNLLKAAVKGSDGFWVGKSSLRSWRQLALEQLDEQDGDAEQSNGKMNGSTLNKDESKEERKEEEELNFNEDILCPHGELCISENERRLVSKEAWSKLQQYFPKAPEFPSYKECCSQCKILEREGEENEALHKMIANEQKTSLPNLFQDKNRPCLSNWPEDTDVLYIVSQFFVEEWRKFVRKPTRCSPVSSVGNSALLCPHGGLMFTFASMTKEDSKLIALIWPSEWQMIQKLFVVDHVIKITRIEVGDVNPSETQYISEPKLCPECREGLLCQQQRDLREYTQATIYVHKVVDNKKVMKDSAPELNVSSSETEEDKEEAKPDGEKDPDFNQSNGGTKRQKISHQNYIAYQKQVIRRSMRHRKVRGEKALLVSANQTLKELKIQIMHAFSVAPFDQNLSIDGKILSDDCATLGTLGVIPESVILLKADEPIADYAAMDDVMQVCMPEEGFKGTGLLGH
How it was run: as §1

[5] = target: T4, USP5 (UniProt P45974)
T4 sequence (whole entry): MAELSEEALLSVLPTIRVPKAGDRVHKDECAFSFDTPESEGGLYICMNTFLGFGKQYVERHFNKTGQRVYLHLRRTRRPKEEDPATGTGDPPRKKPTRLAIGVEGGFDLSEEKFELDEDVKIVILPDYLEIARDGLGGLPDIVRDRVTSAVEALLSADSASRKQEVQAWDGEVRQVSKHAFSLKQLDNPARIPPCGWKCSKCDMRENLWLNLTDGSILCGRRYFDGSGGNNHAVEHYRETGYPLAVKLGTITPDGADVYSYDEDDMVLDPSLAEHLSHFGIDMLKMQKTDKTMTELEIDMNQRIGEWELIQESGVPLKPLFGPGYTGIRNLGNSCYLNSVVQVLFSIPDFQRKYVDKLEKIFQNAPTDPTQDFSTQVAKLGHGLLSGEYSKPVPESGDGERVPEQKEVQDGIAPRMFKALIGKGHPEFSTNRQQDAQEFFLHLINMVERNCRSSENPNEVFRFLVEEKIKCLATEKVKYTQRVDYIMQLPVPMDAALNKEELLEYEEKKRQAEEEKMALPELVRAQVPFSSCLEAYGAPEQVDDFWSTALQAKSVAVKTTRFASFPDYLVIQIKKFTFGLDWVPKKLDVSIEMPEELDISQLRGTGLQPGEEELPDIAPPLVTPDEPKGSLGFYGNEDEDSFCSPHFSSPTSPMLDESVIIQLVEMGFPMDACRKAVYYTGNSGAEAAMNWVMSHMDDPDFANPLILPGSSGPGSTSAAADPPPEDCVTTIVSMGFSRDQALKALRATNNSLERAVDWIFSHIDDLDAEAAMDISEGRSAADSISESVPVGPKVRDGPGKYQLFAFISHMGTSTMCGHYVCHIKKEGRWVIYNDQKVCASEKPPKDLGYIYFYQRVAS
How it was run: as §1

[6] = target: USP54 (UniProt Q70EL1)
How it was run: as §1

[7] = target: USP7 (UniProt Q93009)
How it was run: as §1

[8] = target: T5, USP8 (UniProt P40818)
T5 sequence (whole entry): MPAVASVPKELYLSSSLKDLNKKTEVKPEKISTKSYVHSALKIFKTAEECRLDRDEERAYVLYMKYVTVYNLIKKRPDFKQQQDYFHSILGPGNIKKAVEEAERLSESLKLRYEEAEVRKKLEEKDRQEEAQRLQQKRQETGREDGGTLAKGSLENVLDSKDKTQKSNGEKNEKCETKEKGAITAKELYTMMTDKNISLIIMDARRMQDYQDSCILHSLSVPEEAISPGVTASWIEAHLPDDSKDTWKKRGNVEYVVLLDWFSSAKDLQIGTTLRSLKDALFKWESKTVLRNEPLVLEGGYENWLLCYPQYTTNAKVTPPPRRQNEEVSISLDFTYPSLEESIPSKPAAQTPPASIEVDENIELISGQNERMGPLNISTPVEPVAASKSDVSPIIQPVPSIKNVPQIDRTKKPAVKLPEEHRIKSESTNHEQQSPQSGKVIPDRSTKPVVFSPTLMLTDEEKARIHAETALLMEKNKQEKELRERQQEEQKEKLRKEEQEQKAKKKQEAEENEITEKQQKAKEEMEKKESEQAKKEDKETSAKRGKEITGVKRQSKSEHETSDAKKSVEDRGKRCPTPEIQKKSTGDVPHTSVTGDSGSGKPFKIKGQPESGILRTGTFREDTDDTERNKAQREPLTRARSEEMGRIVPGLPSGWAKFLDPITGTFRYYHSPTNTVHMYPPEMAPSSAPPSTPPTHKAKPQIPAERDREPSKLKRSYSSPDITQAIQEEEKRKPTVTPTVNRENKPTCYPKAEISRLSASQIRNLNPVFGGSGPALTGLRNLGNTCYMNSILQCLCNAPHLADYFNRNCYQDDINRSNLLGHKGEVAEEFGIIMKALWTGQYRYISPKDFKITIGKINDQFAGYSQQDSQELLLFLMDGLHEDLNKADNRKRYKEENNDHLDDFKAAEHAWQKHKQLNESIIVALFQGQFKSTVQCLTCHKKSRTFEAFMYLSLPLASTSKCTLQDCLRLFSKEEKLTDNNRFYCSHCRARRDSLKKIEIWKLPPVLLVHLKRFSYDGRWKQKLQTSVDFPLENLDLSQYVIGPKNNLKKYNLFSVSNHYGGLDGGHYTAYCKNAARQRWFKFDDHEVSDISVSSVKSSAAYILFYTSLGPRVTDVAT
How it was run: as §1

[9] = target: USP9X (UniProt Q93008)
How it was run: as §1

[10] = target: UniProt O00487
How it was run: as §1

Measured: log2 ratio of Biotin-Ahx-Ub-VS probe labelling

USP7, sequence (Q93009 whole entry, looked up): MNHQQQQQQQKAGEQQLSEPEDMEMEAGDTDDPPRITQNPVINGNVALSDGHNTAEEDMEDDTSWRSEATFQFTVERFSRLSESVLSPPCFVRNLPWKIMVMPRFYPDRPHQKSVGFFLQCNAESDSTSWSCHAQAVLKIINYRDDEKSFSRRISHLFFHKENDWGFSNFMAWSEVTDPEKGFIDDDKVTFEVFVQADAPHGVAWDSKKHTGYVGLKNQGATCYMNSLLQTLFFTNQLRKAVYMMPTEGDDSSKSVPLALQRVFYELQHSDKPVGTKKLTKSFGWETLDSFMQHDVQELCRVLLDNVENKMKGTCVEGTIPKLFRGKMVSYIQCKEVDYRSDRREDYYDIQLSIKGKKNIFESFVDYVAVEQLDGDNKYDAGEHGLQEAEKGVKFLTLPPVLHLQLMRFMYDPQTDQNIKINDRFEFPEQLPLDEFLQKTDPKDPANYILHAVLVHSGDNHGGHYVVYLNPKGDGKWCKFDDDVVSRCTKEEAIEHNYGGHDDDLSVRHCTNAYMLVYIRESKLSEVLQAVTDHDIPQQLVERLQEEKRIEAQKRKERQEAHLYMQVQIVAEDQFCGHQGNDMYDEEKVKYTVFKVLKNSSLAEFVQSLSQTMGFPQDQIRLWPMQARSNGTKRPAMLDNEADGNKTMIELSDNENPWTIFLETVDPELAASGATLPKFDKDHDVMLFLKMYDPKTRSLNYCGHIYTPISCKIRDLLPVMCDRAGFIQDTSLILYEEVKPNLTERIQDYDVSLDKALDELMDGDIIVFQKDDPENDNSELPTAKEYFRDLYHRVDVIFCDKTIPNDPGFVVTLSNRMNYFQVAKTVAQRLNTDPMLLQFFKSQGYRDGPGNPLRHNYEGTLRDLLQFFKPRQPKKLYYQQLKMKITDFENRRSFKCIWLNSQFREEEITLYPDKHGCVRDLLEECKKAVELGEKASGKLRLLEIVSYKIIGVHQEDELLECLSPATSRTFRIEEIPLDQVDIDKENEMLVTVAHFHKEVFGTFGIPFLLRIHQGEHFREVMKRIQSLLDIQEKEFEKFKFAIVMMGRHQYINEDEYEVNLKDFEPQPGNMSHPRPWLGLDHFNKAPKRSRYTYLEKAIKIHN
UniProt O00487, sequence (O00487 whole entry): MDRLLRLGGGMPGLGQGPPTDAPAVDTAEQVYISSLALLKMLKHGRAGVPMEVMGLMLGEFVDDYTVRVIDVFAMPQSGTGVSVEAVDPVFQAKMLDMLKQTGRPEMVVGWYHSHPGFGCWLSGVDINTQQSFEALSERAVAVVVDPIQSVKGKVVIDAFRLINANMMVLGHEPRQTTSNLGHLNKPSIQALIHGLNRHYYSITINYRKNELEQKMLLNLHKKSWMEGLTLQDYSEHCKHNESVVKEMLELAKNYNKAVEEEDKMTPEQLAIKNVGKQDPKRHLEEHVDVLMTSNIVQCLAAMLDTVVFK
USP9X, sequence (Q93008 whole entry): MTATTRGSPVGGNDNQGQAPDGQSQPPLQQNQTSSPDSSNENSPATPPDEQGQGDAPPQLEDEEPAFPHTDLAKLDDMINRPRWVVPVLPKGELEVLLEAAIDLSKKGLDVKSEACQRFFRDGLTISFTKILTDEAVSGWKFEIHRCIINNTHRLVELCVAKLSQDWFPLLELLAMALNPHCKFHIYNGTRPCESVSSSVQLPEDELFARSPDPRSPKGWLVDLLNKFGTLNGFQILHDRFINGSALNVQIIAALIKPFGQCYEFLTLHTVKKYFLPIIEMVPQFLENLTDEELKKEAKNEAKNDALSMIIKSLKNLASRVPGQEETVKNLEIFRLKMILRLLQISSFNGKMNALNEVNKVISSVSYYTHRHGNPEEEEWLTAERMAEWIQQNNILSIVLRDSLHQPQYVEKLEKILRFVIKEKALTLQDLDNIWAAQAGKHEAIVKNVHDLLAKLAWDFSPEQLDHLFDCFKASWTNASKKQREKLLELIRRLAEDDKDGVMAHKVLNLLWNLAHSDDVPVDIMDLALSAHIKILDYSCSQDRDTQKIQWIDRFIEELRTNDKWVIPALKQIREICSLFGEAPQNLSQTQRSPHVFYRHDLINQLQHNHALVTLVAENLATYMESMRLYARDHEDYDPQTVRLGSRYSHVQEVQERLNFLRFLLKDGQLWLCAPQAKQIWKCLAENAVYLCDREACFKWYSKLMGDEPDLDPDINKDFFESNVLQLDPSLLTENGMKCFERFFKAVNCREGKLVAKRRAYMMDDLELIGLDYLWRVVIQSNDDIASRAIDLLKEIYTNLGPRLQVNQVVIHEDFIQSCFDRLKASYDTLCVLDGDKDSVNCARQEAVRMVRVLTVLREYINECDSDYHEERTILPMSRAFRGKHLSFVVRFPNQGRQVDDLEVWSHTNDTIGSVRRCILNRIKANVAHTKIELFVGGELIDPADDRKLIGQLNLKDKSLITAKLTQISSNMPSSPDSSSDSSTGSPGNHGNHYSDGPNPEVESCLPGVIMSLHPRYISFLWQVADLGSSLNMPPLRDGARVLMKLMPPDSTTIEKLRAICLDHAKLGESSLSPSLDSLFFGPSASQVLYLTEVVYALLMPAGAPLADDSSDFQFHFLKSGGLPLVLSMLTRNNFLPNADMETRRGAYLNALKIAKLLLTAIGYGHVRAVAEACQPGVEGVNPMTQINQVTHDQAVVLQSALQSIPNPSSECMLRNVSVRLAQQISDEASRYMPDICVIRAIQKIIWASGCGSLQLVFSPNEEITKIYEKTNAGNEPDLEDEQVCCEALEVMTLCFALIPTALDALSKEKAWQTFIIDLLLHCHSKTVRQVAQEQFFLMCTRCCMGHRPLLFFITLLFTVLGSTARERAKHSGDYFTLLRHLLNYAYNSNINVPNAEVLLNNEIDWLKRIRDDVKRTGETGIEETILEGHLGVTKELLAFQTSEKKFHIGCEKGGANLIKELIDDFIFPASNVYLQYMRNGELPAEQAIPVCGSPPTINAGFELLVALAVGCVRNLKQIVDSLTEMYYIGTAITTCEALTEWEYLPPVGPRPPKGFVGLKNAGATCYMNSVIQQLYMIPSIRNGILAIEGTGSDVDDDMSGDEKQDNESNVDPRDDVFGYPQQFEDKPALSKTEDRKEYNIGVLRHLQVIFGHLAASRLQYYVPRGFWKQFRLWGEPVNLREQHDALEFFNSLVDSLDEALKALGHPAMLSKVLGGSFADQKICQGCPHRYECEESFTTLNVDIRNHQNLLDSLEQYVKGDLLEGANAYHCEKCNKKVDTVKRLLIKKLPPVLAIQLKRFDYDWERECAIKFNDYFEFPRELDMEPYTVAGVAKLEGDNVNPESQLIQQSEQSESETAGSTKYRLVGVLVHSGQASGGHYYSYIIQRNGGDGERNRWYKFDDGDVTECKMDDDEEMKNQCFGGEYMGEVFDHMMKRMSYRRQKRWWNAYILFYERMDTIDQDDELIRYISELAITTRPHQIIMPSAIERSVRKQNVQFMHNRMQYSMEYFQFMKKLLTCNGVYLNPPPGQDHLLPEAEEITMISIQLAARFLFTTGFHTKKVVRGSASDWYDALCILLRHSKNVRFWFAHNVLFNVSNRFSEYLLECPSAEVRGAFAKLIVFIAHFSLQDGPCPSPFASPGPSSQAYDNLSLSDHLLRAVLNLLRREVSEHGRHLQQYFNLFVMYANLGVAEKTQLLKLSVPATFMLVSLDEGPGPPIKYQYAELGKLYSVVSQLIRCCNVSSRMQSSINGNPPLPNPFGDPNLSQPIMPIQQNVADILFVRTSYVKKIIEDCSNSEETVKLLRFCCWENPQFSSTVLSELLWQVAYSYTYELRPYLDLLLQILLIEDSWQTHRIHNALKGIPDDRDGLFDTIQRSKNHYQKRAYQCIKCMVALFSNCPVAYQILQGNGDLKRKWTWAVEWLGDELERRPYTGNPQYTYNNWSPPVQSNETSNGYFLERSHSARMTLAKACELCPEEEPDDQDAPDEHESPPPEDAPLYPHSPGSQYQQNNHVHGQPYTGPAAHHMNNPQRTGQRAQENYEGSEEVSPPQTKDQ
USP46, sequence (P62068 whole entry): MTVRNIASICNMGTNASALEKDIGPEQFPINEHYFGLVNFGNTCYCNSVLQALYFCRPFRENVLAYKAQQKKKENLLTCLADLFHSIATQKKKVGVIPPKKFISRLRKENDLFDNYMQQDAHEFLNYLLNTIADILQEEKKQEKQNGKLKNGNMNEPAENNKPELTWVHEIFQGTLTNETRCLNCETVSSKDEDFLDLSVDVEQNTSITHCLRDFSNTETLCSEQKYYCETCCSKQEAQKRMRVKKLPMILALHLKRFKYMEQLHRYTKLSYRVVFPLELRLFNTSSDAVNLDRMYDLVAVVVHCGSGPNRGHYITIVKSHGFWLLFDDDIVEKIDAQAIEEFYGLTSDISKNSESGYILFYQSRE

Cl.O=C(CCl)N1CCc2ncncc2C1
inactive: [1] 0.0472 | [2] -0.292 | [3] -0.409 | [4] -0.0378 | [5] -0.0354 | [6] 0.253 | [7] -0.411 | [8] -0.218 | [9] -0.425 | [10] -0.0759
